Shown are actives, neighbours in structure and some others; about 19% of the full set was active somewhere.
DT40 TDP1 CPT = qHTS for Inhibitors of human tyrosyl-DNA phosphodiesterase 1 (TDP1): qHTS in cells in presence of CPT | Potency, µM (top dose mostly 46.2 µM), for inactives: at the highest dose activity change, negative = growth inhibition, most hits filed as inhibitors | chicken DT40 Tdp1-/-;hTDP1 cells + 20 nM CPT, ATP luminescence, 48 h | actives 12% (n = 420,000); note: potency is the fitted concentration of half-maximal effect; nearly all actives have a fitted effect of over 55% in size
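Chicken DT40 Tdp1-/- cells stably complemented with human TDP1 were seeded at 400 cells/well in medium containing 20 nM camptothecin, exposed to pin-transferred compounds, and grown at 37 °C for at least 48 hr. Viability was read as ATP luminescence.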
HT1080 IDH1KD tx = qHTS for induction of synthetic lethality in tumor cells producing 2HG: qHTS for the HT-1080-IDH1KD cell line; HT-1080 IDH1 knockdown viability, ATP luminescence, 48 h; Potency, µM (top dose mostly 46.1 µM), without a hit: top-dose activity, negative = toxicity, most hits filed as cytotoxic; actives 2% (n = 360,000); AID 686971, 2013;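 note: potency is the fitted concentration of half-maximal effect; 0% = DMSO wells and -100% = cell-free medium wells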
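Using the IDH1-knockdown HT-1080 line run in the same batch and compound series as the NT line, viability after 48 h at 37 °C was determined by CellTiter-Glo luminescence and expressed as % activity.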
HT1080NT lethal = qHTS for induction of synthetic lethality in tumor cells producing 2HG: qHTS for the HT-1080-NT fibrosarcoma cell line. HT-1080-NT fibrosarcoma viability, CellTiter-Glo ATP luminescence, 48 h. Potency, µM (doses to about 46.1 µM), inactives show top-dose activity, negative = less viability, usual class: cytotoxic. actives 1.6% (n = 360,000). AID 686970, 2013;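 note: NT is the 2HG producing partner of a matched IDH1 knockdown line; potency is the fitted concentration of half-maximal effect; 0% = DMSO-treated cells and -100% = media-only wells without cells; nearly all actives have a fitted effect of over 55% in size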
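HT-1080-NT; 750 cells/well; 5% FBS RPMI; 48 h compound, 37 degrees C; CellTiter-Glo luminescence; curve fitting and curve-class assignment.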
ELG1 repair inh = qHTS screen for small molecules that inhibit ELG1-dependent DNA repair in human embryonic kidney (HEK293T) cells expressing luciferase-tagged ELG1; AID 504467, 2011; HEK293T ELG1-luciferase reporter, luminescence, 16 h; DNA damage induced by 5-fluorouridine; Potency, µM (doses to about 46.1 µM), inactives show top-dose activity change, negative = inhibition, hits mostly inhibitors; actives 2.3% (n = 330,000); note: potency is the fitted concentration of half-maximal effect; nearly all actives have a fitted effect of over 55% in size
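Overnight (16 hr) co-exposure of 2,000 cells/well to 5-fluorouridine and compound at 37 °C preceded detection. Luciferase was quantified via ONE-Glo luminescence; loss of signal denotes inhibition.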
IL-1B inflam inh = qHTS for Inhibitors of Inflammasome Signaling: IL-1-beta AlphaLISA Primary Screen; THP-1 LPS/ATP IL-1B secretion, AlphaLISA, 16 h; active compounds read low; activity change, % at 57.5 µM; actives 4.7% (n = 360,000); AID 743279, 2014; in the data active = activity change below about -50%; inconclusive = mostly about -30% to -49%
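THP-1 cells pretreated 1 hr with compounds (up to 57.5 uM final), then stimulated with LPS (250 ng/mL final) plus ATP (1.25 mM final); secreted IL-1B measured by AlphaLISA after 16 hr, decreased signal indicating inhibition.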
DT40 TDP1 no CPT = qHTS for Inhibitors of human tyrosyl-DNA phosphodiesterase 1 (TDP1): qHTS in cells in absence of CPT; DT40 Tdp1-/- hTDP1 cells, no CPT, ATP luminescence, 48 h; Potency, µM (top dose mostly 46.2 µM), without a hit: at the highest dose activity change, negative = growth inhibition, most hits filed as inhibitors; actives 15% (n = 420,000); AID 686978, 2013; note: potency is the fitted concentration of half-maximal effect; nearly all actives have a fitted effect of over 55% in size
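Seeded 400 DT40-hTDP1 cells/well (vehicle DMSO, no 20 nM CPT); pinned compounds; ≥48 hr at 37 °C; CellTiter-Glo luminescence as viability measure.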
* hit, by the source's call; ? = inconclusive; . = no result shown; [ ] = remark or other dose. Unless noted, calls come from the whole dose curve; as a rule, active = well fitted curve in the direction sought with a large enough effect; inconclusive = small, poorly fitted or top-dose-only effect, or another doubt; inactive = no such curve, though single readings can be large; an effect the other way counts as inactive or inconclusive. Unless noted, % is set by controls: 0 for no effect and ±100 for the full control effect.

SMILES	DT40 TDP1 CPT	HT1080 IDH1KD tx	HT1080NT lethal	ELG1 repair inh	IL-1B inflam inh	DT40 TDP1 no CPT
CSCC[C@H](NC(=O)c1ccc(Cl)c(S(=O)(=O)N2CCCC2)c1)c1nc2ccccc2[nH]1	?	?	?	?	-30	?
Cc1cccc2sc(N(CCCN(C)C)C(=O)CCc3ccccc3)nc12	26µM*	0%	-28%	11%	-18	?
CCOC(=O)[C@]12CCCC=C1N(Cc1ccccc1)C(=O)[C@H](CC(=O)N1CCN(C(=O)C3CC3)CC1)C2	2%	-14%	6%	.	-17	10%
Cc1cnc([N+](=O)[O-])n1CCOC(=O)NC(=O)c1ccccc1Cl	8%	5%	1%	18%	18	19%
COc1ccc(-n2cnc3cc(C(=O)NCCC4=CCCCC4)ccc32)cc1	18µM*	.	.	.	.	?
OC[C@@H]1CN(Cc2ccc(F)cc2)C[C@H](n2cnc3c(NCc4ccco4)ncnc32)O1	-12%	25%	?	.	2	?
O=C(CSc1nnc(Cc2ccccc2)o1)Nc1ccc(N2CCOCC2)cc1	12%	4%	7%	15%	0	16%
CC(C)(C)Cc1c(-c2ccc(Cl)cc2)nc2ccc(Cl)cn12	?	?	?	.	16	?
COc1ccccc1C(=O)N[C@@H]1c2ccccc2C2(CCN(Cc3nccs3)CC2)[C@H]1OC	-11%[9.04 µM]	.	.	.	.	-83%
C=C[C@@H]1c2ccccc2N(S(=O)(=O)c2ccc(C)cc2)[C@H](c2ccccc2)C1(C#N)C#N	7.9µM*	4%	8%	20%	20	21µM*
O=C1c2ccc([N+](=O)[O-])cc2NC(c2ccco2)N1/N=C/c1ccco1 (configuration not stated)	-26%	-13%	-9%	10%	-21	18µM*
c1ccc(-c2ccc(N3CC4(CCNCC4)C3)cc2)cc1	4.1µM*	.	.	.	.	2.6µM*
CCC(C)[C@H]1CNC(=O)C(=O)N1CCc1cccc2ccccc12 (some centres not stated)	-7%	-13%	0%	.	.	-12%
COc1ccc(Cl)cc1NC(=O)N1CCN(Cc2cc(=O)n3nc(-c4ccccc4)sc3n2)CC1	-14%	.	.	.	.	-23%
CN(Cc1ccccc1)C(=O)c1c[nH]c2ccc(S(=O)(=O)Nc3ccccc3F)cc2c1=O	-3%	.	.	.	.	?
Cc1ccc(S(=O)(=O)CCc2nnc(NC(=O)CCl)s2)cc1C	15µM*	15µM*	?	?	-100*	13µM*
Cc1ccc2nc(-c3ccc(C)s3)c(Nc3ccc4c(c3)OCCO4)n2c1	23µM*	.	.	.	.	?
CC(NC(=O)Cc1ccccc1)C1COc2ccccc2O1 (configuration not stated)	5%	14%	1%	-1%	2	0%
c1ccc(N=c2nc(-c3ccccc3)n(-c3ccccc3)s2)cc1	6.3µM*	.	.	.	.	5.6µM*
CCOC(=O)c1ccc(Nc2cc(-c3ccccc3)nc(C)n2)cc1	-29%	.	.	.	.	?
CCOc1ccc(CSCCNC(=S)Nc2ccccc2)cc1	23µM*	-9%	6%	?	4	23µM*
Cc1ccc(NC2c3ncccc3C(=O)N2Cc2ccco2)c(C)c1 (configuration not stated)	-17%	1%	-5%	7%	0	5%
CCCCNc1nc(-c2ccccc2)nc(-n2ccnc2)n1	-21%	20%	24%	17%	59	?
C[C@H](CO)N1C[C@H](C)[C@@H](CN(C)S(=O)(=O)c2cccs2)Oc2ccc(NS(=O)(=O)c3ccc(F)cc3)cc2C1=O	9%	13%	17%	6.5µM*	8	-30%
Cc1nn(C(C)C(=O)NCCCN2CCCC2)c(=O)c2nn(-c3ccccc3)c(C)c12 (configuration not stated)	0%	10%	10%	25%	-8	12%
SMILES	DT40 TDP1 CPT	HT1080 IDH1KD tx	HT1080NT lethal	ELG1 repair inh	IL-1B inflam inh	DT40 TDP1 no CPT
CCc1ccccc1NC(=O)CN1CCN(C(=O)CNC(=O)c2ccc(N3CCCC3=O)cc2)CC1	-11%	13%	6%	3%	-3	-16%
CCOc1ccc(NC(=O)NC(CC)Cn2nnc3ccccc3c2=O)cc1 (configuration not stated)	-24%	.	.	.	.	-24%
CCN(CC)c1ccc2c(O)cc(=O)oc2c1	5%	22%	1%	1%	14	1%
Cc1cc2occ(CC(=O)N(C)CC(=O)Nc3ccccc3Cl)c2cc1C	10%	3%	6%	16%	-16	?
Cc1ccc2oc3c(c(=O)c2c1)C(c1ccc(O)cc1)N(c1nc(C)c(C)s1)C3=O (configuration not stated)	-5%	.	.	.	.	-8%
COc1ccc(CCNc2nc3c(-c4cccc(C(F)(F)F)c4)nnn3c3ccccc23)cc1OC	?	.	.	.	.	16µM*
CN(C)CCCN(Cc1ccccc1)C(=S)Nc1ccc(SC(F)F)cc1	18µM*	-16%	-20%	-21%	?	23µM*
Cc1ccc(NC(=O)C2CCN(S(=O)(=O)c3cc([N+](=O)[O-])ccc3Cl)CC2)nc1	16µM*	?	?	-29%	-9	15µM*
CCc1c(-c2ccccc2F)ncn1Cc1cccc(-c2ccccc2)c1	2.6µM*	8.2µM*	16µM*	.	3	2.6µM*
COC(=O)c1c(NC(=O)c2nc3ccccc3s2)sc2c1CC(C)(C)NC2(C)C	23µM*	7%	-10%	3%	-4	21µM*
COc1ccc(S(=O)(=O)Nc2ccccn2)c(C)c1C	?	-1%	1%	6%	14	-17%
C#CCOCCOCCOCCNc1nc(N2CCN(C(=O)[C@H]([C@@H](C)O)n3cc(CCCCN)nn3)CC2)nc(N2CCN(C(=O)[C@H]([C@@H](C)CC)n3cc(CCCN=C(N)N)nn3)CC2)n1	-7%	4%	-7%	6%	-6	6%
COc1cccc(-c2nc(CCl)cs2)c1OC	2.3µM*	6%	2%	?	1	6.5µM*

Screens: PubChem BioAssay, National Center for Advancing Translational Sciences (NCATS)
